Source: the supplement of paper PMC8728848
About 410 targets per protein were measured; listed, in parts, are those with the strongest signals and a random draw of the rest.

Columns and labels:
Assay in all cases: glycan array binding signal (z-score within array); higher = stronger binding
Settings in all cases: glycan notation: IUPAC condensed, linker removed
Gal3S(b1-4)Glc = biological target: Gal3S(b1-4)Glc
How it was run: (§1)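 The binding signal is a Z-score computed within each array. Data were drawn from 3228 arrays in the Consortium for Functional Glycomics database, restricted to those with a known protein sequence. Scores were averaged over arrays of the same protein sequence at different concentrations or buffers, and over linkers, and negative values can be taken as non-binding.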

[1] = biological target: Glc(a1-4)Glc(a1-4)Glc(a1-4)Glc
How it was run: as §1

[2] = biological target: GlcNAc(b1-2)[GlcNAc(b1-6)]Man(a1-6)[GlcNAc(b1-2)Man(a1-3)]Man(b1-4)GlcNAc(b1-4)[Fuc(a1-6)]GlcNAc
How it was run: as §1

[3] = biological target: GlcNAc(b1-3)Gal(b1-4)GlcNAc(b1-2)[GlcNAc(b1-3)Gal(b1-4)GlcNAc(b1-6)]Man(a1-6)[GlcNAc(b1-3)Gal(b1-4)GlcNAc(b1-2)Man(a1-3)]Man(b1-4)GlcNAc(b1-4)GlcNAc
How it was run: as §1

[4] = biological target: GlcNAc(b1-3)Gal(b1-4)GlcNAc(b1-3)Gal(b1-4)GlcNAc(b1-2)Man(a1-3)[GlcNAc(b1-3)Gal(b1-4)GlcNAc(b1-3)Gal(b1-4)GlcNAc(b1-2)Man(a1-6)]Man(b1-4)GlcNAc(b1-4)GlcNAc
How it was run: as §1

[5] = biological target: GlcNAc(b1-3)Gal(b1-4)GlcNAc(b1-3)Gal(b1-4)GlcNAc(b1-2)[GlcNAc(b1-3)Gal(b1-4)GlcNAc(b1-3)Gal(b1-4)GlcNAc(b1-6)]Man(a1-6)[GlcNAc(b1-3)Gal(b1-4)GlcNAc(b1-3)Gal(b1-4)GlcNAc(b1-2)Man(a1-3)]Man(b1-4)GlcNAc(b1-4)[Fuc(a1-6)]GlcNAc
How it was run: as §1

[6] = biological target: GlcNAc(b1-3)Gal(b1-4)GlcNAc(b1-3)Gal(b1-4)GlcNAc(b1-3)Gal(b1-4)GlcNAc(b1-2)Man(a1-3)[GlcNAc(b1-3)Gal(b1-4)GlcNAc(b1-3)Gal(b1-4)GlcNAc(b1-3)Gal(b1-4)GlcNAc(b1-2)Man(a1-6)]Man(b1-4)GlcNAc(b1-4)[Fuc(a1-6)]GlcNAc
How it was run: as §1

[7] = biological target: GlcNAc(b1-3)Gal(b1-4)GlcNAc(b1-3)Gal(b1-4)GlcNAc(b1-3)Gal(b1-4)GlcNAc(b1-2)[GlcNAc(b1-3)Gal(b1-4)GlcNAc(b1-3)Gal(b1-4)GlcNAc(b1-3)Gal(b1-4)GlcNAc(b1-6)]Man(a1-6)[GlcNAc(b1-3)Gal(b1-4)GlcNAc(b1-3)Gal(b1-4)GlcNAc(b1-3)Gal(b1-4)GlcNAc(b1-2)Man(a1-3)]Man(b1-4)GlcNAc(b1-4)[Fuc(a1-6)]GlcNAc
How it was run: as §1

GlcNAc(b1-3)GalNAc = biological target: GlcNAc(b1-3)GalNAc
How it was run: as §1

[8] = biological target: GlcNAc(b1-3)[GlcNAc(b1-4)][GlcNAc(b1-6)]GlcNAc
How it was run: as §1

[9] = biological target: Man(a1-2)Man(a1-3)[Man(a1-2)Man(a1-6)]Man(a1-6)[Man(a1-2)Man(a1-2)Man(a1-3)]Man
How it was run: as §1

[10] = biological target: Neu5Ac(a2-3)Gal(b1-3)[Fuc(a1-4)]GlcNAc
How it was run: as §1

[11] = biological target: Neu5Ac(a2-3)Gal(b1-4)GlcNAc(b1-2)Man(a1-3)[Neu5Ac(a2-3)Gal(b1-4)GlcNAc(b1-2)Man(a1-6)]Man(b1-4)GlcNAc(b1-4)GlcNAc
How it was run: as §1

[12] = biological target: Neu5Ac(a2-3)Gal(b1-4)GlcNAc(b1-2)[Neu5Ac(a2-3)Gal(b1-4)GlcNAc(b1-6)]Man(a1-6)[Neu5Ac(a2-3)Gal(b1-4)GlcNAc(b1-2)Man(a1-3)][GlcNAc(b1-4)]Man(b1-4)GlcNAc(b1-4)GlcNAc
How it was run: as §1

[13] = biological target: Neu5Ac(a2-3)Gal(b1-4)[Fuc(a1-3)]GlcNAc(b1-3)Gal(b1-4)[Fuc(a1-3)]GlcNAc(b1-3)Gal(b1-4)[Fuc(a1-3)]GlcNAc
How it was run: as §1

[14] = biological target: Neu5Ac(a2-3)Gal(b1-4)[Fuc(a1-3)]GlcNAc(b1-6)[Gal(b1-3)]GalNAc
How it was run: as §1

[15] = biological target: Neu5Ac(a2-6)Gal(b1-4)GlcNAc(b1-2)[Neu5Ac(a2-6)Gal(b1-4)GlcNAc(b1-4)]Man(a1-3)[GlcNAc(b1-4)][Neu5Ac(a2-6)Gal(b1-4)GlcNAc(b1-4)Man(a1-6)]Man(b1-4)GlcNAc(b1-4)GlcNAc
How it was run: as §1

[16] = biological target: Neu5Ac(a2-6)Gal(b1-4)GlcNAc(b1-3)Gal(b1-4)GlcNAc(b1-3)Gal(b1-4)GlcNAc(b1-2)Man(a1-3)[Neu5Ac(a2-6)Gal(b1-4)GlcNAc(b1-3)Gal(b1-4)GlcNAc(b1-3)Gal(b1-4)GlcNAc(b1-2)Man(a1-6)]GalNAc
How it was run: as §1

[17] = biological target: Neu5Ac(a2-6)GalNAc(b1-4)GlcNAc6S
How it was run: as §1

[18] = biological target: Neu5Gc(a2-3)Gal(b1-4)[Fuc(a1-3)]GlcNAc
How it was run: as §1

B1: Pwp6 (Candida glabrata) (protein)
chain: MGSSHHHHHHSSGLVPRGSHMASANLPKLTNICQIPDNVKKTSGFKGEIRRIGLFPPGGDYTYLLKFPSTGSTASDTISLTTKPQLSTSGWFPSLFGHTYFIKADLLVYMVAYFVPTETGEYTFKLVNSDDAAVMYVGNPSAFPCGSIDTWPEPRKEDINVCDKISASTKLYMEKGLAYPVRLVWYNGGGDGQFNAQFIDPSGTTHTDWNGYVWQYDACTDCDYK
glycan array binding signal (z-score) (Gal3S(b1-4)Glc): -0.252 | glycan array binding signal (z-score) [1]: -0.556 | glycan array binding signal (z-score) [2]: 0.023 | glycan array binding signal (z-score) [3]: 2.94 | glycan array binding signal (z-score) [4]: 3.63 | glycan array binding signal (z-score) [5]: 3.3 | glycan array binding signal (z-score) [6]: 3.79 | glycan array binding signal (z-score) [7]: 3.71 | glycan array binding signal (z-score) (GlcNAc(b1-3)GalNAc): -0.863 | glycan array binding signal (z-score) [8]: -0.466 | glycan array binding signal (z-score) [9]: -0.603 | glycan array binding signal (z-score) [10]: -0.364 | glycan array binding signal (z-score) [11]: 4.2 | glycan array binding signal (z-score) [12]: 1.89 | glycan array binding signal (z-score) [13]: -0.179 | glycan array binding signal (z-score) [14]: -0.222 | glycan array binding signal (z-score) [15]: -0.266 | glycan array binding signal (z-score) [16]: 8.45 | glycan array binding signal (z-score) [17]: 0.14 | glycan array binding signal (z-score) [18]: -0.654
